This is one part of a sample in which hits are shown more often than they occur.
U2OS ROS induce: cancer cell ROS induction. AID 624156. ROS induction (% of piperlongumine), % at 10 µM. hit rate 2% among 46,000. U2OS ROS induction, H2DCF-DA fluorescence; in the data active = ROS induction above about 79%, passing the limit was not always enough;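 also: 0% = DMSO vehicle median and 100% = reference compound median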
Active calls of the source: *.

SMILES	U2OS ROS induce
CC(=O)Oc1ccc(-c2coc3cc(OC(C)=O)cc(OC(C)=O)c3c2=O)cc1	26.3
CCCCc1c(C)nc2ccc(OC)cc2c1SCC(=O)O	9.2
COC(=O)c1ccc([C@H]2C(C#N)=C(N)C(C#N)(C#N)C3=CCC(C(C)(C)C)C[C@@H]32)cc1 (stereo partly specified)	225.9*
CCC(C)OC(=O)C(C)Oc1ccc2c3c(c(=O)oc2c1)CCC3 (stereo unspecified)	13.8
Cc1noc(C)c1S(=O)(=O)Nc1cccc2c1O[C@H](CN(C)CC1CC1)[C@H](C)CN([C@H](C)CO)C2=O	2.7
C[C@@H]1CN([C@H](C)CO)C(=O)c2cccc(NS(=O)(=O)c3ccc(Cl)cc3)c2O[C@H]1CN(C)S(=O)(=O)c1ccccc1	-6.3
COc1ccc(-n2c(N)c(-c3nc4ccccc4s3)c3nc(C#N)c(C#N)nc32)cc1	153.1*
O=C(NC1(c2ccccc2)CC1)N1CCN(c2ccccc2)CC1	-10.3
O=C(O)CCC(=O)N1N=C(c2c(-c3ccccc3)c3cc(Cl)ccc3[nH]c2=O)CC1c1ccccn1 (stereo unspecified)	-4.0
COc1ccc(S(=O)(=O)N(CC(=O)Nc2ccccc2)C2CCCCC2)cc1Cl	-9.0
N#Cc1c(NC(=O)CSc2nc3c(c(C(F)(F)F)n2)CCCC3)sc2c1CCCC2	1.6
C[C@H](CO)N1C[C@H](C)[C@H](CN(C)Cc2ccccc2)Oc2ccc(NC(=O)Nc3cccc4ccccc34)cc2CC1=O	2.7
C[C@@H]1CN([C@H](C)CO)C(=O)Cc2cc(NC(=O)C3CC3)ccc2O[C@@H]1CN(C)Cc1ccncc1	-4.9
COc1cc(NC(=O)Cn2nnc(-c3ccccc3Cl)n2)cc(OC)c1OC	0.9
COc1ccc(/C=C2\CCc3ccccc3C2=O)cc1CN1CCOCC1	9.3
Cc1c(Cc2ccc(Cl)cc2)c(=O)n2c([nH]c3ccccc32)c1C#N	13.2
C[C@H](CO)N1C[C@H](C)[C@H](CN(C)C(=O)Nc2ccc(C(F)(F)F)cc2)Oc2ccc(NC(=O)Nc3cccc4ccccc34)cc2C1=O	29.4
C[C@@H]1CN([C@H](C)CO)C(=O)Cc2cc(NC(=O)Cc3cn(C)c4ccccc34)ccc2O[C@H]1CN(C)C(=O)Nc1ccc(C(F)(F)F)cc1	-6.7
Cc1noc(C)c1NC(=O)N(C)C[C@@H]1Oc2ccc(NC(=O)Nc3ccc4c(c3)OCO4)cc2CC(=O)N([C@H](C)CO)C[C@@H]1C	0.4
COC(=O)c1ccc(COc2ccc3c(c2)oc(=O)c2cc(OC)ccc23)o1	29.8
COc1ccc(CC(=O)Nc2cccc(-c3nnc(-c4ccc(C)cc4)o3)c2)cc1OC	12.9
C[C@H](O)[C@H](O)[C@@H](O)[C@@H](O)/C=N/NC(=O)c1ccccn1	10.6
COc1cc2cc(Oc3ccc4ccc(=O)oc4c3)c(=O)oc2cc1OC(C)=O	5.1
C[C@H](CO)N1C[C@H](C)[C@@H](CN(C)Cc2ccc(Oc3ccccc3)cc2)Oc2c(NC(=O)c3ccc(-c4nccs4)cc3)cccc2C1=O	119.6*
C[C@H](CO)N1C[C@H](C)[C@@H](CN(C)Cc2ccc(-c3ccccc3)cc2)Oc2ccc(NC(=O)c3ccncc3)cc2C1=O	18.9
SMILES	U2OS ROS induce
NC(=NC(=O)CCn1c(=O)oc2ccccc21)c1ccc(C(F)(F)F)cc1	0.0
C[C@H]1CN([C@@H](C)CO)C(=O)c2cccc(NC(=O)C3CCOCC3)c2O[C@H]1CN(C)Cc1ccc(-c2ccccc2)cc1	-5.0
C[C@H]1CN([C@@H](C)CO)C(=O)c2cc(NC(=O)Cc3ccccc3)ccc2O[C@H]1CN(C)Cc1ccc(Oc2ccccc2)cc1	-5.5
S=c1[nH]nc(Cn2c(-c3ccccn3)nc3ccccc32)n1-c1cc(Cl)cc(Cl)c1	-1.2
Cc1cc(/C=C(/C#N)S(C)(=O)=O)c2c(C)ccc(C(C)C)cc1-2	85.4*
COC(=O)c1ccccc1NC(=O)c1nc2ncccn2n1	-16.2
C[C@H]1CN([C@@H](C)CO)C(=O)Cc2cc(NS(C)(=O)=O)ccc2O[C@@H]1CN(C)Cc1ccccc1	131.1*
C[C@@H]1CN([C@H](C)CO)C(=O)Cc2cc(NS(=O)(=O)c3cn(C)cn3)ccc2O[C@H]1CN(C)C(=O)Nc1cccc2ccccc12	7.7
C[C@@H]1CN([C@H](C)CO)C(=O)Cc2cc(NC(=O)Nc3ccc4c(c3)OCO4)ccc2O[C@H]1CN(C)CC1CC1	127.8*
CSc1nnc2c(n1)OC(C1CC=C(C)CC1)Nc1ccccc1-2 (stereo unspecified)	102.8*
C[C@H]1CN([C@@H](C)CO)C(=O)Cc2cc(NS(C)(=O)=O)ccc2O[C@@H]1CN(C)C(=O)Nc1ccc(F)cc1	4.0
C[C@@H]1CCCCO[C@@H](CN(C)C(=O)Nc2ccc(C(F)(F)F)cc2)[C@@H](C)CN([C@H](C)CO)C(=O)c2cc(NS(=O)(=O)c3ccccc3)ccc2O1	101.7*
CC(C)(C)C1CC=C2[C@H](C1)[C@@H](c1ccsc1)C(C#N)=C(N)C2(C#N)C#N (stereo partly specified)	24.8
COc1ccc(-c2c(C)nn3c(N)c(-c4ccccc4)cnc23)cc1	119.6*
CS(=O)(=O)/C(C#N)=C/c1cccn1-c1ccc(OC(F)(F)F)cc1	-0.5
C[C@@H]1CCCCO[C@@H](CN(C)Cc2ccc(C(F)(F)F)cc2)[C@@H](C)CN([C@H](C)CO)C(=O)c2cc(NC(=O)c3ccccc3)ccc2O1	71.1
Cc1cc(C)cc(N2C(=O)CC(SCC(=O)Nc3ccc(Br)cc3)C2=O)c1 (stereo unspecified)	-11.5
COc1ccccc1CC(=O)Nc1ccc(-c2nc3ccccc3[nH]2)cc1	-10.0
C[C@H](CO)N1C[C@H](C)[C@H](CN(C)S(=O)(=O)c2ccc(Cl)cc2)Oc2c(NC(=O)Nc3ccc(C(F)(F)F)cc3)cccc2C1=O	-2.4
C[C@@H]1CN([C@H](C)CO)C(=O)Cc2cc(NC(=O)Nc3ccc4c(c3)OCO4)ccc2O[C@H]1CN(C)C	-0.7
C[C@@H]1CN([C@H](C)CO)C(=O)Cc2cc(NS(=O)(=O)c3cn(C)cn3)ccc2O[C@@H]1CN(C)C(=O)Nc1cccc2ccccc12	1.8
C[C@@H]1CN([C@@H](C)CO)C(=O)c2cccc(NC(=O)CCCCCC(=O)Nc3ccccc3N)c2O[C@@H]1CN(C)Cc1ccc(C(F)(F)F)cc1	42.0
CN(/N=C/c1ccncc1)C1=NCCN1	-10.9
C[C@@H]1CCCCO[C@H](CN(C)C(=O)CCCN(C)C)[C@@H](C)CN([C@H](C)CO)C(=O)c2cc(NS(=O)(=O)c3ccc(Cl)cc3)ccc2O1	99.4*
COc1ccc(S(=O)(=O)N(C)C[C@@H]2OCCCC[C@@H](C)Oc3ccc(NC(=O)Nc4ccc(C(F)(F)F)cc4)cc3C(=O)N([C@H](C)CO)C[C@@H]2C)cc1	32.3
SMILES	U2OS ROS induce
COc1ccc(S(=O)(=O)Nc2cccc3c2O[C@H](CN(C)S(C)(=O)=O)[C@H](C)CN([C@@H](C)CO)C3=O)cc1	-6.4
C[C@H](CO)N1C[C@H](C)[C@H](CN(C)CC2CC2)Oc2ccc(NS(C)(=O)=O)cc2CC1=O	-5.8
COc1cccc(S(=O)(=O)NCc2ccc(C(=O)Nc3ccc(Br)cc3F)cc2)c1	-5.1
CCOc1ccc2nc(Nc3nc(C)c(CCC(C)C)c(=O)[nH]3)nc(C)c2c1	-0.1
CC(C)NC(=O)Nc1ccc2c(c1)C(=O)N([C@@H](C)CO)C[C@@H](C)[C@H](CN(C)S(C)(=O)=O)O2	-5.9
Cc1noc(C)c1S(=O)(=O)Nc1cccc2c1O[C@@H](CN(C)Cc1ccc(C(=O)O)cc1)[C@@H](C)CN([C@H](C)CO)C2=O	-10.8
C[C@H](CO)N1C[C@H](C)[C@@H](CN(C)Cc2ccccc2)Oc2c(NC(=O)NC3CCCCC3)cccc2C1=O	1.2

From PubChem BioAssay
